“And” between values parts separate entries of the source, which are not always exact repeats. Equal values may be shown once. The campaign covered roughly 5,500 compounds. About 2,000 (36%) were called active. Another 18% or so got no clear call; they are omitted. Rule as the data show it: active = normalized growth mostly below about 0.91 (no sharp cut-off); inconclusive = no clear call, values can overlap the other calls; inactive = mostly above about 0.92. This is one part of the list.
Assay: chemical genetic growth profiling, strain panel (AID 1159580);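 also: tested at 20 µM; growth read once vehicle control cultures reached saturation at 30 °C; 1 = growth at the plate median or of vehicle wells; lower values mean less growth of the strain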
Settings: S. cerevisiae deletion strains, growth OD

Measured: normalized growth

O=C1OCCN1/N=C\c1ccc([N+](=O)[O-])o1
active: locus YAL026C, strain drs2, stronger effect = lower value 0.889 | locus YDR162C, strain NBP2, stronger effect = lower value 0.771 | locus YDR392W, strain spt3, stronger effect = lower value 0.72 | locus YDR502C, strain sam2, stronger effect = lower value 0.92 | locus YER155C, strain BEM2 (second series), stronger effect = lower value 0.788 | locus YGL086W, strain mad1, stronger effect = lower value 0.923 | locus YJR043C, strain POL32, stronger effect = lower value 0.762
inactive: locus YAL013W, strain DEP1, stronger effect = lower value 0.986 | locus YAL021C, strain ccr4, stronger effect = lower value 0.961 | locus YAL030W, strain snc1, stronger effect = lower value 0.999 | locus YBL061C, strain skt5, stronger effect = lower value 1 | locus YBR009C, strain hhf1, stronger effect = lower value 0.97 | locus YBR021W, strain FUR4, stronger effect = lower value 1.03 | locus YBR023C, strain chs3, stronger effect = lower value 1 | locus YBR171W, strain sec66, stronger effect = lower value 0.987 | locus YBR229C, strain ROT2, stronger effect = lower value 0.999 | locus YBR231C, strain swc5, stronger effect = lower value 0.929 | locus YBR279W, strain paf1, stronger effect = lower value 0.986 | locus YCL011C, strain gbp2, stronger effect = lower value 0.991 | locus YCL016C, strain dcc1, stronger effect = lower value 0.935 | locus YCL029C, strain bik1, stronger effect = lower value 0.97 | locus YCL061C, strain MRC1, stronger effect = lower value 0.987 | locus YCL069W, strain vba3, stronger effect = lower value 0.993 | locus YCR088W, strain abp1, stronger effect = lower value 0.976 | locus YDL005C, strain med2, stronger effect = lower value 0.998 | locus YDL035C, strain GPR1, stronger effect = lower value 0.913 | locus YDL040C, strain nat1, stronger effect = lower value 1 | locus YDL074C, strain BRE1, stronger effect = lower value 0.885 | locus YDL101C, strain DUN1, stronger effect = lower value 0.95 | locus YDL185W, strain tfp1, stronger effect = lower value 0.993 | locus YDL192W, strain arf1, stronger effect = lower value 0.99 | locus YDR001C, strain nth1, stronger effect = lower value 1 | locus YDR069C, strain doa4, stronger effect = lower value 0.928 | locus YDR101C, strain arx1, stronger effect = lower value 0.92 | locus YDR137W, strain rgp1, stronger effect = lower value 0.901 | locus YDR150W, strain NUM1, stronger effect = lower value 1.01 | locus YDR159W, strain sac3, stronger effect = lower value 1.01 | locus YDR195W, strain ref2 1.14 | locus YDR297W, strain sur2, stronger effect = lower value 0.992 | locus YDR318W, strain mcm21, stronger effect = lower value 0.919 | locus YDR334W, strain swr1, stronger effect = lower value 1.01 | locus YDR335W, strain msn5, stronger effect = lower value 0.975 | locus YDR388W, stronger effect = lower value 0.982 | locus YEL003W, strain gim4, stronger effect = lower value 0.916 | locus YEL037C, strain rad23, stronger effect = lower value 0.986 | locus YEL061C, strain CIN8 (second series), stronger effect = lower value 1 | locus YEL061C, strain CIN8, stronger effect = lower value 0.999 | locus YER015W, strain faa2, stronger effect = lower value 0.986 | locus YER016W, strain bim1, stronger effect = lower value 0.932 | locus YER110C, stronger effect = lower value 0.979 | locus YER111C, strain swi4, stronger effect = lower value 1.01 | locus YER155C, strain BEM2, stronger effect = lower value 0.996 | locus YER167W, strain BCK2, stronger effect = lower value 0.978 | locus YFR010W, strain ubp6, stronger effect = lower value 0.919 | locus YGL078C, strain dbp3, stronger effect = lower value 0.955 | locus YGL167C, strain pmr1, stronger effect = lower value 1 | locus YGL173C, strain kem1, stronger effect = lower value 0.982 | locus YGL227W, strain vid30, stronger effect = lower value 1 | locus YGL240W, strain doc1, stronger effect = lower value 0.935 | locus YGL248W, strain PDE1, stronger effect = lower value 0.944 | locus YGL253W, strain hxk2, stronger effect = lower value 0.934 | locus YGR135W, strain pre9, stronger effect = lower value 0.936 | locus YGR252W, strain gcn5, stronger effect = lower value 0.808 | locus YHR013C, strain ard1, stronger effect = lower value 1.01 | locus YHR027C, strain rpn1, stronger effect = lower value 0.967 | locus YHR030C, strain SLT2, stronger effect = lower value 1 and 0.876 | locus YHR079C, strain IRE1 (second series), stronger effect = lower value 0.937 | locus YHR079C, strain IRE1, stronger effect = lower value 0.88 | locus YHR094C, strain hxt1, stronger effect = lower value 0.999 | locus YHR129C, strain ARP1, stronger effect = lower value 0.992 | locus YHR142W, strain chs7, stronger effect = lower value 0.967 | locus YHR200W, strain rpn10, stronger effect = lower value 0.995 | locus YIL066C, strain RNR3, stronger effect = lower value 0.997 | locus YIL073C, strain SPO22, stronger effect = lower value 0.761 | locus YIL125W, strain kgd1, stronger effect = lower value 0.974 | locus YIR030C, strain dcg1, stronger effect = lower value 0.967 | locus YJL092W, strain hpr5, stronger effect = lower value 0.937 | locus YJL095W, strain BCK1 (second series), stronger effect = lower value 1.02 | locus YJL115W, strain asf1, stronger effect = lower value 0.982 | locus YJL129C, strain trk1, stronger effect = lower value 1.09 | locus YJL134W, strain LCB3, stronger effect = lower value 0.998 | locus YJL154C, strain vps35, stronger effect = lower value 0.993 | locus YJL164C, strain tpk1, stronger effect = lower value 0.962 | locus YJL166W, strain qcr8, stronger effect = lower value 0.985 | locus YJL168C, strain set2, stronger effect = lower value 0.999 | locus YJL187C, strain SWE1 (second series), stronger effect = lower value 0.971 | locus YJL187C, strain SWE1, stronger effect = lower value 1 | locus YJR066W, strain TOR1, stronger effect = lower value 0.826
0.883 (inactive) and 0.85 (active): locus YJL095W, strain BCK1, stronger effect = lower value

From PubChem BioAssay AID1159580 (chemical genetic matrix, 2015)
